# Compounds with a hit are over-represented: about 8.2% of the library has one in this group of screens.
# KB-V1 cytotox – KB-V1 MDR subline cytotoxicity. KB-V1 MDR cells viability, CellTiter-Glo, 72 h. Potency, µM (titrated, usually from 46.1 µM), usual class: cytotoxic. 400,000 tested, 3.4% active. AID 1347076; note: % is set by controls: 0 for no effect and ±100 for the full control effect; nearly all actives have a fitted effect of over 60% in size
#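 KB-V1 MDR subline cells in DMEM (phenol-red free, 10% FBS) exposed to compounds in qHTS concentration series for 72 h at 37 degrees C. Viability read by CellTiter-Glo luminescence; concentration-effect curves fitted after normalization and correction.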
# ELG1 repair inh – ELG1-dependent DNA repair inhibition; HEK293T ELG1-luciferase reporter, luminescence, 16 h; DNA damage induced by 5-fluorouridine; Potency, µM (titrated, usually from 46.1 µM), for inactives: at the top dose activity change, negative = inhibition, most hits filed as inhibitors; 330,000 tested, 2.3% active; AID 504467; note: % is set by controls: 0 for no effect and ±100 for the full control effect; nearly all actives have a fitted effect of over 55% in size
#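 Cells (2,000 per well) received 5-fluorouridine plus test compound or DMSO and were incubated 16 hr at 37 °C, 5% CO2. Luciferase activity was read by luminescence 30 min after ONE-Glo addition; signal suppression marked inhibition of damage-induced ELG1 function.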
# SW480 rereplic – induces DNA re-replication in SW480 colon adenocarcinoma cells | SW480 DNA re-replication, Hoechst DNA content imaging, 48 h | Potency, µM (titrated, usually from 46.1 µM), for the others: top-dose re-replication activation, actives largely listed as activators | 340,000 tested, 1.8% active | AID 624297; note: % of control where 0% means no effect; nearly all actives have a fitted effect of over 55% in size
#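 DNA re-replication was detected as more nuclei of elevated Hoechst intensity after 48 hr exposure to compound (23 nL pinned per well of 250 cells).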
# KB-3-1 tox – kills parental KB-3-1 adenocarcinoma cells; KB-3-1 viability, CellTiter-Glo ATP luminescence, 72 h; Potency, µM (highest dose often 46.1 µM), usual class: cytotoxic; 400,000 tested, 1.4% active; AID 1347075; note: % is set by controls: 0 for no effect and ±100 for the full control effect; nearly all actives have a fitted effect of over 60% in size
#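 Luminescent ATP read-out (CellTiter-Glo) measures survival of drug-naive KB-3-1 cells after 72 h compound exposure at 37 °C. Titration series was screened from lowest to highest concentration, with DMSO vehicle plates as background controls.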
# MCF10A rerep – inducers of DNA re-replication in MCF 10A breast cells; MCF 10A DNA re-replication, Hoechst nuclear intensity, 48 h; Potency, µM (highest dose often 46.1 µM), for inactives: top-dose activity, positive = re-replication, most hits filed as activators; 350,000 tested, 2.9% active; AID 624296; note: % of control where 0% means no effect; nearly all actives have a fitted effect of over 50% in size
# An asterisk follows results filed as active; i = inactive; ? = inconclusive; . = no result given. Calls come from the whole dose curve; as a rule, active = well fitted curve in the direction sought with a large enough effect; inconclusive = small, poorly fitted or top-dose-only effect, or another doubt; inactive = no such curve, though single readings can be large; an effect the other way counts as inactive or inconclusive. Potency is the fitted concentration of half-maximal effect.
SMILES,KB-V1 cytotox,ELG1 repair inh,SW480 rereplic,KB-3-1 tox,MCF10A rerep
COc1ccc(CCn2c(=N)c(C(=O)NCC3CCCO3)cc3c(=O)n4cccc(C)c4nc32)cc1 (stereo unspecified),?,?,5.8µM*,?,2.9µM*
c1ccc2c(C(c3nnnn3-c3ccc4c(c3)OCCO4)N3CCCC3)ccnc2c1 (stereo unspecified),i,.,.,i,.
CNc1ccc(-c2cccc(CO)c2)cn1,i,.,.,i,.
CC(NC(=O)CCSCCC(=O)NC(C)c1ccccc1)c1ccccc1 (stereo unspecified),16µM*,-18%,-2%,i,15%
Cc1ccc(C)c(N=Nc2nc3ccccc3n2C)c1,15µM*,?,?,i,?
Cc1cc(C)n(S(=O)(=O)/C=C/c2ccccc2)n1,?,7%,?,?,16µM*
O=C1C=CC(=O)c2c(O)c(N3CCN(CCOCCO)CC3)c(Br)c(O)c21,4.1µM*,.,?,5.2µM*,3%
CCN(CC)C(=O)C1CCCN(c2ncnc3c2nc2n3CCCCC2)C1 (stereo unspecified),i,.,.,i,.
Oc1ccc2ccccc2c1/C=N/Nc1nnc(-c2ncc[nH]2)c2ccccc12,?,?,0.65µM*,?,?
CCOC(=O)Nc1cccc(OCC(=O)Nc2ccccc2OCC)c1,6.5µM*,?,-15%,i,10%
COc1cccc(-n2nnnc2SCC(=O)NC2CCCC2)c1,21µM*,-6%,-2%,i,3%
CCc1nnc(NC(=O)c2ccc(N(C)S(=O)(=O)c3ccccc3)cc2)s1,6.5µM*,-14%,-8%,i,-3%
CC(=O)c1ccc(N2CCN(CC(=O)Nc3ccccc3C(=O)NC3CC3)CC2)c(F)c1,i,?,-7%,i,18µM*
CCC(=O)N1CCN(c2ccc(NC(=O)COc3ccc(C)cc3C)cc2)CC1,i,-9%,0%,i,13%
CCCCC(NC(=O)Cc1c(C)c2cc3c(-c4ccccc4)coc3c(C)c2oc1=O)C(=O)O (stereo unspecified),?,-1%,-4%,i,21µM*
CO/N=C1\CCn2c1c(C)c1ccccc12,?,0%,6%,i,-3%
COc1ccc(-n2nc(C(=O)Nc3ccc(C)cn3)c3c4ccccc4n(C)c3c2=O)cc1Cl,?,.,.,i,.
CNC(=O)CC1C(=O)N(c2ccc(Cl)cc2)C(=S)N1NC(=O)c1cccc(F)c1 (stereo unspecified),i,14%,-17%,i,3%
COc1cc2oc(=O)cc(-c3ccc(-c4ccc(C)cc4)cc3)c2c(OC)c1OC,i,-24%,-4%,i,27%
Cc1ccc(CN(C)C(=O)c2ccc(S(=O)(=O)N(C)c3ccccc3)cc2)o1,i,-18%,8.2µM*,i,?
Cc1cc(=O)c2ccccc2[nH]1,i,-2%,2%,i,-1%
O=C(N=Nc1c(O)n(Cc2ccccc2)c2ccccc12)c1cc2ccccc2cc1O,?,?,?,?,10µM*
N#CCC(=O)N/N=C/c1cn(Cc2ccc(Cl)cc2Cl)c2ccccc12,i,-27%,?,i,12µM*
CC(C)(C)S(=O)N1Cc2cc(CO)ccc2[C@@H]1CCO (stereo partly specified),i,.,22%,i,-2%
COc1ccc2nc(Nc3nc(C)c(C(C)=O)s3)sc2c1,18µM*,?,16µM*,i,?
SMILES,KB-V1 cytotox,ELG1 repair inh,SW480 rereplic,KB-3-1 tox,MCF10A rerep
Cc1cccc(C)c1N1CCN(C(c2ccnc3ccccc23)c2nnnn2-c2ccc3c(c2)OCCO3)CC1 (stereo unspecified),18µM*,.,.,21µM*,.
COC(=O)C[C@H]1C=C[C@@H](NC(=O)C2CC2)[C@@H](CO)O1,i,.,.,i,.
Cc1ccc2c(c1)sc1nc(=O)n(-c3ccc(Cl)cc3)c(=O)n12,i,28%,-1%,i,1%
CCOC(=O)c1sc2nc(CC(=O)OC)nc(N3CCN(c4ccc(OC)cc4)CC3)c2c1C,?,?,-3%,i,-1%
CC1(C(=O)NCc2cccs2)CCN1C(=O)Cc1ccc(Cl)cc1Cl (stereo unspecified),i,.,.,i,.
C(=C\c1ccccc1)/CN1CCN(C(c2ccccc2)c2nnnn2-c2ccc3c(c2)OCCO3)CC1 (stereo unspecified),i,.,.,i,.
N#C/C(=C\c1ccc(Oc2ccc(C(F)(F)F)cc2[N+](=O)[O-])cc1)c1nc2ccccc2[nH]1,i,?,?,i,?
COc1ccc(O)c(/C=N/NC(=S)Nc2cccc(S(=O)(=O)N(C)C)c2)c1,4.1µM*,?,?,i,15µM*
CNc1c(Br)cc(C(O)C2=CCc3ccccc32)cc1Br (stereo unspecified),i,.,.,i,.
COc1ccc2oc(=O)c(C(=O)OCc3ccccc3)cc2c1,i,1%,-5%,i,-9%
CC(=O)Nc1ccc(S(=O)(=O)N2CCN(Cc3ccccc3[N+](=O)[O-])CC2)cc1,?,9.2µM*,7%,i,0%
Cc1nc(-n2[nH]c3c(c2=O)CCCC3)[nH]c(=O)c1Cc1ccccc1,2.6µM*,?,9.2µM*,?,21µM*
CN1CCc2c(sc3c2C(=O)NC(c2ccc(-c4ccc(Cl)cc4)o2)N3)C1 (stereo unspecified),i,?,?,i,23µM*
O=c1nc2n(CCO)c3ccccc3cc-2c(=O)[nH]1,i,.,?,i,?
COc1cc2c(cc1NCc1ccccn1)oc1ccccc12,i,?,3%,i,23µM*
Nc1c(C(=O)Nc2ccc3c(c2)OCCO3)nnn1Cc1ccc(Cl)cc1,i,?,-4%,i,3%
CCOc1ccc(CCNC(=O)c2cc3c(-c4ccc(OC)c(OC)c4)nn(C)c3s2)cc1OCC,23µM*,.,.,i,.
CC(C)C1C(c2ccccc2)NC(c2ccccc2)CC1(O)c1ccc(F)cc1 (stereo unspecified),i,?,?,i,16µM*
CC1CCN(C(=O)c2ccc(S(=O)(=O)Cc3ccccc3F)c([N+](=O)[O-])c2)CC1,?,21µM*,?,i,?
COc1cc(OC)cc(C(=O)Nc2nnc3n2CCS3)c1,i,.,.,i,.
COc1ccc(C(=O)Nc2ccc3ccccc3c2)c(OC)c1,18µM*,?,1%,?,?
COc1ccc(NC(=O)C2CCN(S(=O)(=O)c3ccc4[nH]c(=O)ccc4c3)CC2)c(OC)c1,i,.,.,i,.

# Screens deposited in PubChem by National Center for Advancing Translational Sciences (NCATS).
